Hits are enriched below; roughly 3.5% of the tested compounds scored in any of these assays.
Tau ThT inhib: blocks human tau fibril formation measured by thioflavin T. AID 1460. 2.1% of 270,000 active. Potency, µM (highest dose often 57.4 µM), usual class: inhibitors. recombinant tau K18 P301L, heparin-induced fibrillization, ThT fluorescence. P10636; also: nearly all actives have a fitted effect of over 55% in size
Target sequence (P10636 561-689 P618L limits assumed): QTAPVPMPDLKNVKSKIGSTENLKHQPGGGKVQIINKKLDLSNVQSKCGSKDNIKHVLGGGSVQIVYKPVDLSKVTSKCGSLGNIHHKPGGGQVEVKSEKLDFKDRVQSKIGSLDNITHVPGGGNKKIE
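Using a mix of unlabeled (15 uM) and Alexa 594-labeled (0.24 uM) tau K18 P301L, heparin-triggered fibrillization over 6 hr at 37 C was scored by ThT fluorescence.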
TRb-SRC2 inh: disrupts binding of human TR beta to SRC2 | P10828 | TRbeta-SRC2 peptide binding, fluorescence polarization; receptor liganded with 1 µM T3 | Potency, µM (doses to about 106 µM), most hits filed as inhibitors | 0.065% of 280,000 active | AID 1469; also: nearly all actives have a fitted effect of over 50% in size
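A fluorescence polarization screen tested compounds at multiple concentrations against complex formation between 0.6 uM TRb ligand-binding domain and 20 nM Texas Red SRC2 peptide, with 1 uM T3 present; readout after 5 hr.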
Tau fluor counter: counter-screen for tau fibril formation inhibitors; AID 1463; Potency, µM (highest dose often 57.7 µM); 0.93% of 280,000 active; tau K18 P301L (four-repeat tau fragment) Alexa594 fluorescence, heparin fibrillization; also: nearly all actives have a fitted effect of over 55% in size
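Human K18 P301L tau (15 uM unlabeled plus 0.24 uM Alexa 594-labeled, final) in 100 mM sodium acetate pH 7 was mixed with compound and 20 uM heparin and incubated 6 hr at 37 C.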
TR SRC2 fluor cs: Texas Red fluorescence interference in TRb-SRC2 counter-screen; TRb/SRC2 Texas Red total fluorescence interference; 0.29% of 280,000 active; Potency, µM (highest dose often 106 µM); active = well fitted curve in either direction with a large enough effect
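Human TRβ ligand-binding domain (0.6 uM) and Texas Red SRC2 peptide (20 nM) in Tris buffer with 1 uM T3 and 5% DMSO were incubated with pinned compound for 5 hr at ambient temperature. Total fluorescence was computed as S + 2P (555/632 nm).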
Tau FP inhib: inhibitors of human tau fibril formation. 0.39% of 280,000 active. AID 1468. P10636. Potency, µM (titrated, usually from 57.7 µM), most hits filed as inhibitors. K18 P301L tau heparin fibrillization, Alexa594 FP, 6 h; also: nearly all actives have a fitted effect of over 55% in size
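Recombinant K18 P301L […], labeled with Alexa 594 at 0.24 uM over 15 uM unlabeled; heparin inducer 20 uM final; 37 C, 6 hr; FP endpoint.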
KDM4E inh: inhibitors of human JMJD2E histone demethylase; 1.6% of 230,000 active; JMJD2E catalytic domain, FDH-coupled NADH fluorescence (FDH is formaldehyde dehydrogenase); B2RXH2; Potency, µM (doses to about 57.1 µM), actives largely listed as inhibitors; active = well fitted inhibition curve with a large enough effect, not every such curve was filed as active; also: nearly all actives have a fitted effect of over 50% in size
A number is an active result; 0 = inactive; ? = inconclusive; - = not tested or not shown; [ ] = another dose, or the depositor's remark. Unless noted, calls follow the shape of the dose curve; as a rule, active = well fitted curve in the direction sought with a large enough effect; inconclusive = small, poorly fitted or top-dose-only effect, or another doubt; inactive = no such curve, though single readings can be large; an effect the other way counts as inactive or inconclusive.

SMILES	Tau ThT inhib	TRb-SRC2 inh	Tau fluor counter	TR SRC2 fluor cs	Tau FP inhib	KDM4E inh
CCOc1ccc(-c2nc3ccc(-c4nc5ccc(N6CCN(C)CC6)cc5[nH]4)cc3[nH]2)cc1	2.82µM	0	?	0	0	-
COc1ccc(CCNCc2ccc3c(c2)n(C)c(=O)n3C)cc1	0	0	0	0	0	-
Cn1c(O)c(/C=N/NC(=O)c2ccncc2)c(=O)n(C)c1=S	0	0	0	0	0	31.6µM
CC(Cc1ccccc1Sc1ccc(O)cc1)N(C)C (configuration not stated)	0	0	0	0	0	0
CCc1ccc(NC(=O)Cn2c(=O)oc3cc(S(=O)(=O)NCc4ccccc4)ccc32)cc1	0	0	0	0	?	-
CCOP(=O)(OCC)C(NC(=O)c1cccc(C)c1)C(Cl)(Cl)Cl (configuration not stated)	0	0	0	0	0	0

Source: PubChem
